# Experimental data as given in PubChem BioAssay AID1445 (SRMLSC, 2008).
# Screen size: about 220,000 compounds; about 910 (0.41%) were called active. The entries come from a sample that favours actives as a whole. Measured potencies and affinities stand elsewhere. A number with no mark means an inactive call.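 How the source made its calls: active means primary inhibition above the hit cutoff, then over 50% inhibition at one or more dose response concentrations (cut at about 23% in these data, passing the limit was not always enough); inconclusive means conflicting primary data, or primary hits not chosen for dose response; inactive means low primary inhibition, or under 50% at every dose.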
# Molecular target: Aminopeptidase N (Plasmodium falciparum (isolate 3D7)) (UniProt O96935)
# Assay: malaria alanyl aminopeptidase activity blockers – biochemical, fluorogenic H-Leu-NHMec substrate, 1536-well (AID 1445);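 further: plate controls were DMSO full reaction for no effect and no enzyme background for full effect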
# Details: recombinant M1AAP, H-Leu-NHMec fluorogenic kinetic assay; at 30 µM, hits give high values unless noted
# Chain of Aminopeptidase N (Plasmodium falciparum (isolate 3D7)) (O96935 whole entry, looked up): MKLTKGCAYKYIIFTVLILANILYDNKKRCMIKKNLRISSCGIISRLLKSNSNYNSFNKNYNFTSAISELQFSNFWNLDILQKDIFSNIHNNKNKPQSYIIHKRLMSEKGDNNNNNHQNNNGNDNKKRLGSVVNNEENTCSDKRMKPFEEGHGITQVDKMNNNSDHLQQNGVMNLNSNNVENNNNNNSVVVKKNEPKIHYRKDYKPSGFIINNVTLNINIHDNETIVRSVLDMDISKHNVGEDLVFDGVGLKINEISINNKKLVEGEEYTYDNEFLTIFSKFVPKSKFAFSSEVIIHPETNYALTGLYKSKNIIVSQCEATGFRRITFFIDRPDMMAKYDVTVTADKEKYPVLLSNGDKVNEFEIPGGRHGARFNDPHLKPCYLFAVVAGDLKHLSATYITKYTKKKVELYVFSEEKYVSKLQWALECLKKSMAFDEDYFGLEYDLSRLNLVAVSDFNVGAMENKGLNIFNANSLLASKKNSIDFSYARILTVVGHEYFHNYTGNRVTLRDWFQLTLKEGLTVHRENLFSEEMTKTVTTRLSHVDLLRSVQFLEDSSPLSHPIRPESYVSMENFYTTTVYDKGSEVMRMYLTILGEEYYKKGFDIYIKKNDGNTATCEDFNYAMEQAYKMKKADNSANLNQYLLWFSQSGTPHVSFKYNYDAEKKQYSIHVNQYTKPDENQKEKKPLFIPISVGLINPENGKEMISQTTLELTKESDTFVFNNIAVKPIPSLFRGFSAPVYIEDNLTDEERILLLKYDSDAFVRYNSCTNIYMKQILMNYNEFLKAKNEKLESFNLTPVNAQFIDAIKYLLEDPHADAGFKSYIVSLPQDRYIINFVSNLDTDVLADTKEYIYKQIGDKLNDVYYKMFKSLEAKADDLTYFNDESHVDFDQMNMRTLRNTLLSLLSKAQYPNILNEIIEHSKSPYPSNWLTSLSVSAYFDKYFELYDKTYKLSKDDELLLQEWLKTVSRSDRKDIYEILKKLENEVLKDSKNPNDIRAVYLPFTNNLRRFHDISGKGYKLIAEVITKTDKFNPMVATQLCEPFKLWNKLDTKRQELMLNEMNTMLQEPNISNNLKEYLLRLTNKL
row,SMILES,inhibition
1,C=CCn1c(=N)c(C(=O)NCCCOC)cc2c(=O)n3ccccc3nc21,13.6%
2,COC(=O)C(=Nc1ccccc1)/C(C(=O)C(=O)N(C)c1ccccc1)=C(\O)c1ccccc1,16.3%
3,Cc1onc(-c2ccncc2)c1C(=O)O,0.4%
4,O=C(C1=C(O)C(=O)N(CCc2ccccc2)C1c1cccnc1)c1ccco1 (stereo not given),9.09%
5,N#Cc1cc2c(nc1SCc1ccccc1)CCCCC2,5.06%
6,Oc1ccc(Cl)cc1N=Cc1sc2ccccc2c1Cl,21%
7,Cc1ccc(S(=O)(=O)N2c3ccccc3CC2C)cc1 (stereo not given),2.44%
8,COc1cccc(/C=C(/C#N)c2ccc(Cl)cc2)c1OCc1cccc(C(=O)O)c1,13.3%
9,O=C(N/N=C/c1cc([N+](=O)[O-])ccc1O)c1ccncc1,18.8%
10,C=CCn1c(-c2ccccc2[N+](=O)[O-])n[nH]c1=S,-1.25%
11,O=C(COC(=O)c1ccncc1)NCCCc1ccccc1,2.54%
12,CCCCc1cc(=O)oc2cc(OCC(=O)N(CC)CC)c(Cl)cc12,6.8%
13,O=C(CCc1nc2ccccc2[nH]1)Nc1ccccc1F,-0.01%
14,O=C(Nc1ccc(Br)cc1)c1cccn1-c1ncc(C(F)(F)F)cc1Cl,-0.41%
15,CCOc1ccc(NC(=O)c2ccccc2NC(=O)CN(C)CC(=O)Nc2ccc(C)cc2)cc1,1.3%
16,CCOC(=O)c1cc2c(=O)[nH]ccc2nc1C(F)(F)F,5.5%
17,CCC(=O)Nc1ccc(-n2nnnc2SCC(=O)NNC(=O)c2ccco2)cc1,4.76%
18,COc1nc(Nc2ccc([N+](=O)[O-])cc2)nc(NC2CCCCC2)n1,8.38%
19,CCOC(=O)c1c(C)nc2ccc(Cl)cc2c1-c1ccccc1,5.75%
20,CC(/C=N/NC(=O)Cn1cnc2c1c(=O)n(C)c(=O)n2C)=C\c1ccco1,5.25%

row,SMILES,inhibition
1,Cc1cc(=O)oc2cc3c(cc12)OCCO3,9.01%
2,COc1ccc(C(C)=O)cc1CSc1nncn1C,4.42%
3,N#CCSc1nnc(Cc2cccs2)n1C1CCCCC1,1.61%
4,O=c1oc2c(CN3CCCCC3)c(O)ccc2c2c1CCCCC2,42.2% (active)
5,Cc1nc(S/C(=C/c2ccc(-c3ccc(Cl)cc3)o2)C(=O)O)n[nH]1,-6.28%
6,O=C(O)COc1ccccc1/C=N/NC(=O)CSc1nnc(SCc2cccc3ccccc23)s1,11.9%
7,O=C(O)c1ccccc1C(=O)c1ccc(Sc2ccc(Cl)cc2)c([N+](=O)[O-])c1,17.6%
8,Cc1ccc(-c2cn3cccnc3n2)cc1NC(=O)c1c(-c2ccccc2Cl)noc1C,9.6%
9,CC(C)COc1ccc(C(=O)OCCN2CCOCC2)cc1,0.38%
10,COc1cccc2c(=O)c3cccc(N)c3[nH]c12,17.7%
11,COC(=O)CC[C@@H](C(=O)O)N1C(=O)c2ccccc2C1=O,1.27%
12,CCn1c(SCC(=O)NCCc2ccccc2)nnc1-c1cccs1,8.15%
13,Cc1nn(CCS(=O)(=O)c2ccc(Cl)cc2)c(C)c1Br,0.55%
14,COc1ccc(CNC(=O)C2CCN(S(=O)(=O)c3cccc4cccnc34)CC2)cc1,11.4%
15,CCCNC(=O)C1CCN(S(=O)(=O)c2ccc3nc4c(c(C(=O)O)c3c2)CCCCC4)CC1,25.7% (active)
16,O=S(=O)(NCc1ccccn1)c1cccc2nsnc12,3.36%
17,O=C(COc1ncnc2ccccc12)N1CCN(S(=O)(=O)c2ccc(Cl)cc2)CC1,-2.49%
18,O=C(N/N=C/c1ccc(O)c(O)c1)C1c2ccccc2Oc2ccccc21,25.6% (active)
19,O=C(Nc1nc2ccccc2[nH]1)c1ccc(Br)o1,0.56%
20,Cc1ccc(S(=O)(=O)NC2=NCN(CCN3CCOCC3)CN2)cc1,2.01%

row,SMILES,inhibition
1,CC1=NN(c2ccccc2)C(=O)C1C=Nc1ccc(N(C)C)cc1 (stereo not given),12.8%
2,Cc1ccc(-c2cn3cccnc3n2)cc1NC(=O)c1ccc(Br)o1,24.6% (active)
3,O=[n+]1c2c(n([O-])c3ccccc31)CCCC2,2.78%
4,CNC(=S)N/N=C(\C)c1ccc2c(c1)OCO2,6.47%
5,NC(=O)CSc1nnc(-c2cccs2)n1Cc1ccco1,8.05%
6,CCN(CC)C(=O)CSc1nc(O)c(Cc2ccccc2)c(=O)n1-c1ccc(C)cc1,4.4%
7,CCOc1c(Br)cc(C(N)=O)cc1OC,2.69%
8,COc1ccc(C(=O)CC(=O)c2ccccc2O)cc1OC,2.33%
9,O=c1c2ccccc2nc2n1CC/C2=C\c1ccccc1[N+](=O)[O-],1.69%
10,O=c1cc(/N=C/c2coc3cc(Br)ccc3c2=O)[nH]c(=S)[nH]1,18.8%
11,Nc1nonc1C(=O)N/N=C/c1ccc(Br)o1,15.9%
12,CN(C)CCNc1oc(/C=C/c2ccccc2)nc1C#N,20.7%
13,CN(CC(=O)N1CCCCCC1)S(=O)(=O)c1ccc(Br)s1,8.78%
14,NC(=NCCc1c[nH]c2ccccc12)NC(=O)c1ccc(Cl)cc1,2.62%
15,O=C(Cn1cnc2c(nnn2Cc2ccccc2)c1=O)c1ccc(Cl)cc1,2.57%
16,CN(CC(=O)N1CCN(c2ccccn2)CC1)S(=O)(=O)c1cccc2nsnc12,3.43%
17,O=C1Nc2ncccc2OC1CCO (stereo not given),1.94%
18,COCC1CCN(Cc2cn(-c3ccccc3F)nc2-c2cc(C)sc2C)CC1,0.56%
19,Cc1cc2oc(=O)cc(CN3CCC(C)CC3)c2c(C)c1Cl,8.55%
20,CC(C)c1ccc(-c2nnc(N)s2)cc1,-1.69%
